Source: the supplement of paper PMC6555819

Each sequence was assayed on THRa:RXRa (NR concentration 90 nM, RXRa partner concentration 90 nM) (assay: PBM binding z-score (relative to random genomic background probes); higher = stronger binding; sequences stand for … in GC…GCGATTGACAGCGTAGAATGAAGG).
Method in brief: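 The probes on custom Agilent 4×180K protein-binding microarrays were double-stranded, with 34-nt variable regions bearing direct-repeat seeds, single-nucleotide variants, half-site ablations and random human genomic background sequences. Incubation lasted 1 h with ligand-free nuclear receptor dimers in PBS pH 7.4, 2% milk, 0.02% Triton X-100, 1 mM DTT, 0.2 mg/mL BSA and 0.4 mg/ml salmon testes DNA. Antibodies against each partner (one per run) detected bound dimers, and fluorescence scans were regression-normalized. Binding z-scores take the random background probes as reference.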

Sequence	PBM binding z-score
GTACAAAGGTGAATAGGTCGTTGATGAGTAGGCG	1.72
CGGCCAAGGTCAGAGAGGTCAGTGAATGCCGAGT	4.17
TCTCGGAGGACACGAAGGTCAGAGCCTTCCAGAG	2.66
CCAGACAGGTGAAAGGTAACTCAGTCTGGTACGC	0.824
ATATGAAGGTTAGCTGGGGTCATTCAGACTAGGC	5.24
CCAGACAGGTGAGAAGGTACCTCAGCCTCGATTA	0.0348
GTACCAAGGTGAATAGCTCGTTGATGAGTAGGCG	1.15
AGACCAAGGTGATCGTGAGGTCGTTGATACTAAC	3.4
TCTTGTAGGTCAACAGGAGGTTAAGAAAGATCGA	3.41
CGTCCAAGGTCAAAGGTCTGTGAAGAGATGACGG	4.04
GCTATTAGTTTAAAGGGCAACCGAATGATTCTCG	0.923
ATCTCTAGGTAAAGTTCCGTGAAAGATCGATAGA	0.529
GTACCAAGGTGAATAGGTCGTTCATGAGTAGGCG	1.78
CAAACTCGGTCACCGGAAGGTCAAAGTCCGCATG	3.44
GCTGCTAGGTCAGGTCGGTCAGCTAACGGGTACG	2.48
TCGAGTAGGTTACCAACGGGGCATTCAGCTTTCT	0.042
CCTCGGAGGACACAAGGTCAGAGCTGTCCGCTTT	3.65
CCTTACGGGTCACTCCAGGTTATAGCTTCGGAGT	4.92
ATCTCTAGGTAAAGATTGTTCAGTGAATGCAAAT	0.472
CGAGACAGGTGAGAAGGTAACTCAGCCTCGATTA	0.0357

Sequence	PBM binding z-score
ATCTCTAGGTAAAGATAGTTCCGTGAATGCAAAT	0.316
GCAGACAGGTGAAACGCAGTTAACTCAGGGTGGC	0.459
CGTCCAAGGTCAAAGCTCAGTGAAGAGATGACGG	3.63
CCTACTGGGCCATCAGGTCTTTGATATCAACGTT	0.487
CGTACTGGGCCAAGGTCATTGATCAGTCAAAGCA	3.42
AGAATGAGGTTACCAAAGATCATGGAAACGCTTG	3.03
ATCTCTAGGTAGCCAAGTTCAGTGAATGCCGAAC	0.48
ATATGTAGGTTAAGGGTCATTCACGTTGGTTCGC	3.36
TCTGCTAGGTCAACGATGGTCAGCTGATCTGCTA	2.99
ACTATTACTTGACTTAGGGCAACCGATACGACGC	0.888
CAAACTATGTCACGAAAGGTCAAAGTCGAATGAC	4.49
CCGACTGGGGCAAAGGTTAACATACTCAGTACGA	2.19
TCTTGTAGATCAATAGAGGTTAAGAGAGTGCGCT	2.56
TAGCCTAGGTCAGATCGGGCCAGCATACGCTATA	4.27
TCTTGTAGATCAAGCAGGTTAAGAGAGCCTGAGT	0.276
AGATTGAGGTTATTAAGATCAGGGAATTGCGGTC	2.37
ACTATTAGTTGTCTTAGGGCAACCGATACGACGC	1.03
ATATGTAGGTTAGCTGGGGTCATTAAGACTAGGC	5.26
TCTTGTAGATCAGCTGGTTAAGAAAGCTGGCCAA	-0.515
TGTCAAAGTTCAAAGGTAACGCAAGTATCCACAC	3.23
